In the library only some 1.3% were active in any assay of this set; here they are far more common.
GALR2 ag: agonists of human galanin receptor 2 (GALR2); O43603; activation, % (test concentration not listed); 140,000 compounds, 0.48% hits; AID 803; GALR2-expressing cells, agonist activation read-out; in the data active = activation above about 5%, passing the limit was not always enough;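 note: 0% = vehicle buffer wells and 100% = reference agonist at full effect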
S1P2 antag: blocks the human S1P2 receptor; O95136; cell-based S1P2 antagonist assay, inhibition at 5 uM; inhibition, % at 5 µM; 97,000 compounds, 0.21% hits; in the data active = inhibition above about 45%;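 note: CRE beta-lactamase reporter cells expressing human S1P2 stimulated with S1P; 0% = agonist at EC80 alone and 100% = agonist plus reference antagonist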
Target sequence (O95136 whole entry, looked up): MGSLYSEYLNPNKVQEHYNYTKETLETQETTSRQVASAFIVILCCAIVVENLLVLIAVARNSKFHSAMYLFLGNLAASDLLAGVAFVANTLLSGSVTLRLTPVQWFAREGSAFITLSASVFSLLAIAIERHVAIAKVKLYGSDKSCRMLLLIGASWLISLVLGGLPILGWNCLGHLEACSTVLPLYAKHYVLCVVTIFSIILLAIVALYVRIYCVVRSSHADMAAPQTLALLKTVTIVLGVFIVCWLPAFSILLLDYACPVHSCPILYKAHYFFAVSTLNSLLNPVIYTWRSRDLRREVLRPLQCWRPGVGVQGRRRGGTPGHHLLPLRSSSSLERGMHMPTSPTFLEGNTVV
Smad3 FoxH1 inh: Smad3 (human) transcription factor binding inhibition. TR-FRET Smad3/Dy647-FoxH1 peptide binding, europium anti-His. AID 630. inhibition, % at 25 µM. 88,000 compounds, 0.29% hits. P84022;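 active = compounds that reduce the energy-transfer binding signal between the protein and its labelled peptide by more than half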;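 note: 0% = Smad3 plus labelled peptide maximal FRET and 100% = peptide-only background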
S1P2 ag: agonists of human S1P2 receptor | S1P2-expressing cell line, agonist reporter read-out | O95136 | activation, % at 4.5 µM | 97,000 compounds, 0.46% hits; in the data active = activation above about 16%;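 note: 0% = vehicle low control and 100% = maximal reference agonist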
GALR2 antag: GALR2 (human) receptor antagonism | GALR2-expressing cells, antagonist mode | inhibition, % at 4 µM | 140,000 compounds, 0.39% hits; in the data active = inhibition above about 27%;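 note: cells stimulated with galanin 1-16 at roughly its EC80; 0% = agonist challenge control and 100% = basal control without agonist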
Candida biofilm: kills Candida albicans biofilms | C. albicans biofilm + clotrimazole, Alamar Blue | inhibition, % at 6 µM | 85,000 compounds, 0.14% hits | AID 834;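 active = inhibition above 20%; inactive = inhibition below 20%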;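 note: preformed 24 hr biofilms exposed to compound for 48 hr; 0% = biofilm without compound and 100% = blank killed by clotrimazole plus chlorhexidine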
* marks the source's active call; other numbers are inactive results; [ ] = dose if it differs, or a comment.

Screening Cc1ccc2nc3c(cc2c1)c(NC(=O)c1ccccn1)nn3CC(C)C returned GALR2 ag 3, S1P2 antag -22, Smad3 FoxH1 inh -11, S1P2 ag 19*, GALR2 antag -11 and Candida biofilm 8.
For O=C(CN(CCc1ccccc1)C(=O)CNS(=O)(=O)c1ccc(F)cc1)NCc1ccco1 the results were GALR2 ag -1, S1P2 antag 23, Smad3 FoxH1 inh 1, S1P2 ag -2, GALR2 antag 5 and Candida biofilm 0.
Screening CC(=O)c1ccc(NC(=O)c2cccs2)cc1 returned GALR2 ag -2, S1P2 antag -10, Smad3 FoxH1 inh 6, S1P2 ag -1, GALR2 antag -3 and Candida biofilm 5.
For Nc1ncnc2c1nc(-c1ccccc1)n2[C@H]1O[C@@H](CO)[C@H](O)[C@H]1O the results were Smad3 FoxH1 inh 14.
Screening CCOc1ccc(NC(=O)c2cc3cc4ccc(OC)cc4nc3o2)cc1 returned GALR2 ag -1, S1P2 antag 8, Smad3 FoxH1 inh 32, S1P2 ag -2, GALR2 antag -10 and Candida biofilm 58*.
Screening Nc1ncnc2nn([C@H]3O[C@@H](CO)[C@H](O)[C@H]3O)nc12 returned Smad3 FoxH1 inh -4.
Screening O=C1c2cnc3nc(SCc4ccc(Cl)cc4)nn3c2CC2c3ccccc3CCN12 (configuration not stated) returned GALR2 ag 4, S1P2 antag -18, S1P2 ag 22* and GALR2 antag 8.
Screening COc1ccc2nc(Nc3nc4cc5c(cc4s3)OCO5)sc2c1 returned GALR2 ag 6.8* and GALR2 antag -6.
Screening CC(CCc1ccccc1)NC(=O)COC(=O)c1cc(NS(=O)(=O)c2ccc(Cl)c([N+](=O)[O-])c2)ccc1O (configuration not stated) returned GALR2 ag -2 and GALR2 antag 2.
For O=C(CSc1ccc(Cl)cc1)Nc1cccc(-c2nc3ccccc3[nH]2)c1 the results were GALR2 ag 6.2* and GALR2 antag 1.
Screening O=C(NC1CCCC1)C(c1ccsc1)N(CCc1ccccc1)C(=O)Cc1cccs1 (configuration not stated) returned GALR2 ag 6.0* and GALR2 antag 4.
Screening COc1cc(C)cc(OC)c1/C=C/C(=O)O returned Smad3 FoxH1 inh 9.
`COc1ccc(OC)c(NC(=O)c2cn(C)c(=O)c3cc(OC)c(OC)cc23)c1` gave GALR2 ag 0, S1P2 antag -62, Smad3 FoxH1 inh 8, S1P2 ag 33*, GALR2 antag -1 and Candida biofilm 9.
Screening O=C(CC1CCCCC1)Nc1ccccc1-c1ccccc1 returned GALR2 ag 1 and GALR2 antag -7.
Screening COC(=O)c1ccc2nc(C)c(C)nc2c1 returned GALR2 ag -2, S1P2 antag -1, S1P2 ag -5 and GALR2 antag -9.
`COC(=O)C1CCN(C(=O)COC(=O)CC(NC(C)=O)c2ccccc2)CC1` (configuration not stated) gave GALR2 ag -1, S1P2 antag -4, S1P2 ag -1 and GALR2 antag 1.
Screening Cc1ccc2c(n1)sc1c(N)ncnc12 returned GALR2 ag -1, S1P2 antag 14, Smad3 FoxH1 inh 11, S1P2 ag 3, GALR2 antag 3 and Candida biofilm 1.
Cc1ccc2nc(NNC(=O)c3ccc(S(=O)(=O)N4CCc5ccccc5C4)cc3)sc2c1 was read as GALR2 ag -3 and GALR2 antag -3.
Screening C[C@H]1C[C@@H]2[C@@H]3CCC4=CC(=O)C=C[C@@]4(C)[C@@]3(Cl)[C@H](Cl)C[C@@]2(C)[C@]1(O)C(=O)COP(=O)(O)O returned Smad3 FoxH1 inh 0.
Screening O=C(NCCN1CCOCC1)c1csc2c1CCCC2 returned GALR2 ag 0, S1P2 antag -12, Smad3 FoxH1 inh 1, S1P2 ag -2, GALR2 antag -17 and Candida biofilm 5.
Screening Cc1nccn1CC(O)COC1CCCCC1 (configuration not stated) returned GALR2 ag -1, S1P2 antag 10, Smad3 FoxH1 inh 7, S1P2 ag -6, GALR2 antag 1 and Candida biofilm 5.
Screening OCCN(CCO)c1ncnc2c1oc1ccc(Br)cc12 returned GALR2 ag -1, S1P2 antag -52, Smad3 FoxH1 inh -10, S1P2 ag 20*, GALR2 antag -15 and Candida biofilm 7.
`O=C(O)CCn1cnc2c(=S)nc[nH]c21` gave Smad3 FoxH1 inh 53*.
Cc1ccc2c(CSc3nc4nc(C)cc(C)n4n3)cc(=O)oc2c1 was read as GALR2 ag 3, S1P2 antag -34, Smad3 FoxH1 inh 2, S1P2 ag 14, GALR2 antag -11 and Candida biofilm 13.
`CCN1/C(=C/c2ccc3ccccc3[n+]2CC)C=Cc2ccccc21` gave GALR2 ag 0, S1P2 antag 81*, Smad3 FoxH1 inh -34, S1P2 ag -2, GALR2 antag 24 and Candida biofilm -1.
Cc1c(NC(=O)COC(=O)C(c2ccc(Cl)cc2)C(C)C)c(=O)n(-c2ccccc2)n1C (configuration not stated) was read as GALR2 ag -1, S1P2 antag -3, S1P2 ag -5 and GALR2 antag -14.
Screening O=C(Nc1ncc(S(=O)(=O)c2ccc([N+](=O)[O-])cc2)s1)c1cccc2ccccc12 returned GALR2 ag 4 and GALR2 antag 1.
COc1ccc(C(=O)Nc2cc(OC)ccc2OC)cc1 was read as GALR2 ag -1, S1P2 antag -6, Smad3 FoxH1 inh -6, S1P2 ag -2, GALR2 antag 3 and Candida biofilm 1.
`Cc1ccc(N(C(C)C(=O)O)S(=O)(=O)c2cccnc2)cc1` (configuration not stated) gave Smad3 FoxH1 inh 4 and Candida biofilm 24*.
CCn1cc(C(=O)Nc2ccc(OC)c(OC)c2)c2cc(OC)c(OC)cc2c1=O was read as GALR2 ag 0, S1P2 antag -34, Smad3 FoxH1 inh -7, S1P2 ag 22*, GALR2 antag -8 and Candida biofilm -1.
`Cn1c(=N)c(S(=O)(=O)c2ccccc2)cc2c(=O)n3ccccc3nc21` gave GALR2 ag 3, S1P2 antag -57, Smad3 FoxH1 inh -4, S1P2 ag 22*, GALR2 antag -9 and Candida biofilm 11.
`CC1(C)[C@@H]2CC[C@@]1(CC(=O)O)[C@@H](Cl)C2` gave Smad3 FoxH1 inh -6.

Screens (PubChem)
